# Results as given in the supplement of paper PMC8728848.
# Shown is part of a subset that was picked to be rich in the strongest signals.
# Assays:
# Assay in all cases: glycan array binding signal (z-score within array); higher = stronger binding
# Settings in all cases: glycan notation: IUPAC condensed, linker removed
# [1] = biological target: Fuc(a1-2)Gal(b1-4)GlcNAc(b1-3)Gal(b1-4)GlcNAc(b1-2)Man(a1-3)[Fuc(a1-2)Gal(b1-4)GlcNAc(b1-3)Gal(b1-4)GlcNAc(b1-2)Man(a1-6)]Man(b1-4)GlcNAc(b1-4)GlcNAc
# Summary of the method: (§1)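 The binding signal is a Z-score computed within each array. Data were drawn from 3228 arrays in the Consortium for Functional Glycomics database, restricted to those with a known protein sequence. Scores were averaged over arrays of the same protein sequence at different concentrations or buffers, and over linkers, and negative values can be taken as non-binding.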
# [2] = biological target: Fuc(a1-2)Gal(b1-4)[Fuc(a1-3)]GlcNAc(b1-3)Gal(b1-4)[Fuc(a1-3)]GlcNAc(b1-3)Gal(b1-4)[Fuc(a1-3)]GlcNAc
# Summary of the method: as §1
# [3] = biological target: Fuc(a1-2)Gal(b1-4)[Fuc(a1-3)]GlcNAc(b1-3)GalNAc
# Summary of the method: as §1
# [4] = biological target: Fuc(a1-2)Gal6S(b1-4)Glc6S
# Summary of the method: as §1
# [5] = biological target: Fuc(a1-3)[Gal(b1-4)]GlcNAc(b1-6)GalNAc
# Summary of the method: as §1
# Gal(a1-2)Gal = biological target: Gal(a1-2)Gal
# Summary of the method: as §1
# Gal(a1-3)Gal(b1-3)GlcNAc = biological target: Gal(a1-3)Gal(b1-3)GlcNAc
# Summary of the method: as §1
# Gal(a1-3)Gal(b1-4)Glc = biological target: Gal(a1-3)Gal(b1-4)Glc
# Summary of the method: as §1
# Gal(a1-4)GlcNAc = biological target: Gal(a1-4)GlcNAc
# Summary of the method: as §1
# Gal(b1-2)Gal = biological target: Gal(b1-2)Gal
# Summary of the method: as §1
# Gal(b1-3)Gal = biological target: Gal(b1-3)Gal
# Summary of the method: as §1
# Gal(b1-3)GalNAc = biological target: Gal(b1-3)GalNAc
# Summary of the method: as §1
# [6] = biological target: Gal(b1-3)[Fuc(a1-4)]GlcNAc(b1-6)GalNAc
# Summary of the method: as §1
# [7] = biological target: Gal(b1-4)GalNAc(b1-3)[Fuc(a1-2)]Gal(b1-4)GlcNAc
# Summary of the method: as §1
# [8] = biological target: Gal(b1-4)GlcNAc(b1-3)Gal(b1-4)GlcNAc(b1-2)Man(a1-3)[Gal(b1-4)GlcNAc(b1-3)Gal(b1-4)GlcNAc(b1-2)Man(a1-6)]Man(b1-4)GlcNAc(b1-4)GlcNAc
# Summary of the method: as §1
# [9] = biological target: Gal(b1-4)GlcNAc(b1-3)Gal(b1-4)GlcNAc(b1-2)Man(a1-3)[Gal(b1-4)GlcNAc(b1-3)Gal(b1-4)GlcNAc(b1-2)Man(a1-6)]Man(b1-4)GlcNAc(b1-4)[Fuc(a1-6)]GlcNAc
# Summary of the method: as §1
# [10] = biological target: Gal(b1-4)GlcNAc(b1-3)Gal(b1-4)GlcNAc(b1-2)[Gal(b1-4)GlcNAc(b1-3)Gal(b1-4)GlcNAc(b1-6)]Man(a1-6)[Gal(b1-4)GlcNAc(b1-3)Gal(b1-4)GlcNAc(b1-2)Man(a1-3)]Man(b1-4)GlcNAc(b1-4)[Fuc(a1-6)]GlcNAc
# Summary of the method: as §1
# [11] = biological target: Gal(b1-4)GlcNAc(b1-3)Gal(b1-4)GlcNAc(b1-3)Gal(b1-4)GlcNAc(b1-2)Man(a1-3)[Gal(b1-4)GlcNAc(b1-3)Gal(b1-4)GlcNAc(b1-3)Gal(b1-4)GlcNAc(b1-2)Man(a1-6)]Man(b1-4)GlcNAc(b1-4)GlcNAc
# Summary of the method: as §1
# [12] = biological target: Gal(b1-4)GlcNAc(b1-3)[Gal(b1-4)GlcNAc(b1-6)]Gal(b1-4)GlcNAc
# Summary of the method: as §1
# [13] = biological target: Gal(b1-4)GlcNAc(b1-3)[GlcNAc(b1-6)]Gal(b1-4)GlcNAc
# Summary of the method: as §1
# Gal(b1-4)GlcNAc6P = biological target: Gal(b1-4)GlcNAc6P
# Summary of the method: as §1
# Gal(b1-6)Gal = biological target: Gal(b1-6)Gal
# Summary of the method: as §1
# Gal3S(b1-3)GlcNAc = biological target: Gal3S(b1-3)GlcNAc
# Summary of the method: as §1
# Gal3S(b1-4)Glc = biological target: Gal3S(b1-4)Glc
# Summary of the method: as §1
# Gal3S6S(b1-4)GlcNAc6S = biological target: Gal3S6S(b1-4)GlcNAc6S
# Summary of the method: as §1
# GalNAc(b1-3)Gal = biological target: GalNAc(b1-3)Gal
# Summary of the method: as §1
# [14] = biological target: GalNAc(b1-4)GlcNAc(b1-2)Man(a1-3)[GalNAc(b1-4)GlcNAc(b1-2)Man(a1-6)]Man(b1-4)GlcNAc(b1-4)GlcNAc
# Summary of the method: as §1
binder,measurement,setting,value
LngA (Escherichia coli) (protein) MLSVYNRTQKFKAEARKKIAKYHELRKQRGMSLLEVIIVLGIIGTIAAGVVILAQRAFDSRAVTDLVTNTNTVRVRMKDAYQRDGKYPDFVDPLSLTANTIKTDTSGIPAAQLVQLGKITPDEVRNNISGDFIAIGGALTSNGAQVKKGFAIELNGLSQEQCRSILGQVGNNWEYVAIGTSASGSYAMTATGVDMSVAASTTVLRSLGNNGQTTLTADKILSTCTAQVNSITLGSR,glycan array binding signal (z-score),[1],-0.248
same,glycan array binding signal (z-score),[2],-0.414
same,glycan array binding signal (z-score),[3],0.215
same,glycan array binding signal (z-score),[4],0.398
same,glycan array binding signal (z-score),[5],-0.182
same,glycan array binding signal (z-score),Gal(a1-2)Gal,0.247
same,glycan array binding signal (z-score),Gal(a1-3)Gal(b1-3)GlcNAc,2.92
same,glycan array binding signal (z-score),Gal(a1-3)Gal(b1-4)Glc,-0.144
same,glycan array binding signal (z-score),Gal(a1-4)GlcNAc,-0.206
same,glycan array binding signal (z-score),Gal(b1-2)Gal,2.94
same,glycan array binding signal (z-score),Gal(b1-3)Gal,-0.316
same,glycan array binding signal (z-score),Gal(b1-3)GalNAc,-0.143
same,glycan array binding signal (z-score),[6],-0.438
same,glycan array binding signal (z-score),[7],-0.632
same,glycan array binding signal (z-score),[8],3.2
same,glycan array binding signal (z-score),[9],-0.289
same,glycan array binding signal (z-score),[10],4.27
same,glycan array binding signal (z-score),[11],3.43
same,glycan array binding signal (z-score),[12],-0.205
same,glycan array binding signal (z-score),[13],-0.507
same,glycan array binding signal (z-score),Gal(b1-4)GlcNAc6P,4.74
same,glycan array binding signal (z-score),Gal(b1-6)Gal,0.393
same,glycan array binding signal (z-score),Gal3S(b1-3)GlcNAc,-0.1
same,glycan array binding signal (z-score),Gal3S(b1-4)Glc,4.16
same,glycan array binding signal (z-score),Gal3S6S(b1-4)GlcNAc6S,2.24
same,glycan array binding signal (z-score),GalNAc(b1-3)Gal,0.532
same,glycan array binding signal (z-score),[14],-0.153
